The values below come from article PMC8384837, “Expanding the binding specificity for RNA recognition by a PUF domain”.

What all share (assay): yeast three-hybrid, YBZ-1, SC-Leu-His + 0.5 mM 3-AT, 4 days
Holding throughout (conditions): tags: N-Gal4 AD-HA kept; label: inside an RPR1-promoter hybrid RNA with tandem MS2 sites; ssRNA

One test has as its target PUM1 PUF domain R3-GRF (Homo sapiens, UniProt Q14671 828-1176, C935G;Q939F). A digest of the protocol:
(§1)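 Repeat regions from input (SC-Leu) and selection (SC-Leu-His + 0.5 mM 3-AT) plates were PCR-amplified and Illumina-sequenced after four days of growth. The cells were strain YBZ-1 with a LexA–MS2 coat fusion and a HIS3 reporter, co-expressing Pumilio-1 PUF domain libraries and matching RNA elements from a centromeric plasmid. The interaction score is the log change in variant frequency from input to selection, taken in log2 with a pseudocount of 1 for absent variants.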

The next test has as its target PUM1 PUF domain R3-GPS (Homo sapiens, UniProt Q14671 828-1176, C935G;R936P;Q939S). A digest of the protocol: as §1
The target of another test is PUM1 PUF domain R3-NPR (Homo sapiens, UniProt Q14671 828-1176, C935N;R936P;Q939R). Summed up: as §1
A further test concerns the target PUM1 PUF domain R5-RRN (Homo sapiens, UniProt Q14671 828-1176, C1007R;Q1011N). Summed up: as §1
A further test addresses PUM1 PUF domain R4-SMT (Homo sapiens, UniProt Q14671 828-1176, N971S;H972M;Q975T). Summed up: as §1
The next test deals with PUM1 PUF domain R1-RKM (Homo sapiens, UniProt Q14671 828-1176, S863R;R864K;Q867M). A digest of the protocol: as §1
The target in a further test is PUM1 PUF domain R3-TCE (Homo sapiens, UniProt Q14671 828-1176, C935T;R936C;Q939E). A digest of the protocol:
as §1

In a further test the target is PUM1 PUF domain R3-GFG (Homo sapiens, UniProt Q14671 828-1176, C935G;R936F;Q939G). A digest of the protocol: as §1
In the next test the target is PUM1 PUF domain R8-PFK (Homo sapiens, UniProt Q14671 828-1176, N1122P;Y1123F;Q1126K). Summed up: as §1
A further test concerns the target PUM1 PUF domain R5-ARR (Homo sapiens, UniProt Q14671 828-1176, C1007A;Q1011R). A digest of the protocol:
as §1

Sequence of PUM1 PUF domain R5-RRN (Q14671 828-1176 C1007R/Q1011N): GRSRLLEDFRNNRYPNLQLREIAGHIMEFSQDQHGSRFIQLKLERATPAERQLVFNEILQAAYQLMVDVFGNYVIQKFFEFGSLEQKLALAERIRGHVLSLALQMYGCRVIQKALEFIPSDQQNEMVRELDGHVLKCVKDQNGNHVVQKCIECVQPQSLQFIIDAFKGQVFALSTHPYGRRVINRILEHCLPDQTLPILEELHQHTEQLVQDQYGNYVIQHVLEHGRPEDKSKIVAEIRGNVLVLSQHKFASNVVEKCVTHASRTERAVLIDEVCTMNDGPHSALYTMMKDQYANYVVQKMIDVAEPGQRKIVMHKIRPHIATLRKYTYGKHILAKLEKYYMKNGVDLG
Sequence of PUM1 PUF domain R3-GPS (Q14671 828-1176 C935G/R936P/Q939S): as the sequence (Q14671 828-1176 C1007R/Q1011N) above, with C108G, R109P, Q112S, R180C, N184Q counted along it
Sequence of PUM1 PUF domain R4-SMT (Q14671 828-1176 N971S/H972M/Q975T): as the sequence (Q14671 828-1176 C1007R/Q1011N) above, with N144S, H145M, Q148T, R180C, N184Q counted along it
Sequence of PUM1 PUF domain R3-GRF (Q14671 828-1176 C935G/Q939F): as the sequence (Q14671 828-1176 C1007R/Q1011N) above, with C108G, Q112F, R180C, N184Q counted along it
Sequence of PUM1 PUF domain R8-PFK (Q14671 828-1176 N1122P/Y1123F/Q1126K): as the sequence (Q14671 828-1176 C1007R/Q1011N) above, with R180C, N184Q, N295P, Y296F, Q299K counted along it
Sequence of PUM1 PUF domain R3-GFG (Q14671 828-1176 C935G/R936F/Q939G): as the sequence (Q14671 828-1176 C1007R/Q1011N) above, with C108G, R109F, Q112G, R180C, N184Q counted along it
Sequence of PUM1 PUF domain R5-ARR (Q14671 828-1176 C1007A/Q1011R): as the sequence (Q14671 828-1176 C1007R/Q1011N) above, with R180A, N184R counted along it
Sequence of PUM1 PUF domain R3-TCE (Q14671 828-1176 C935T/R936C/Q939E): as the sequence (Q14671 828-1176 C1007R/Q1011N) above, with C108T, R109C, Q112E, R180C, N184Q counted along it
Sequence of PUM1 PUF domain R1-RKM (Q14671 828-1176 S863R/R864K/Q867M): as the sequence (Q14671 828-1176 C1007R/Q1011N) above, with S36R, R37K, Q40M, R180C, N184Q counted along it
Sequence of PUM1 PUF domain R3-NPR (Q14671 828-1176 C935N/R936P/Q939R): as the sequence (Q14671 828-1176 C1007R/Q1011N) above, with C108N, R109P, Q112R, R180C, N184Q counted along it

Consider “GGCUAGAACUAGUGGAUCCCCCGGCGCCCGGCGGCUCGAGCCCGGGUAAGUGUAAUUAGUCUGCAUGCCGCCGGGCGCCAUGCCUGCAGGUCGACUCUAGAAAACAUG”, for which the results for the binding signal with PUM1 PUF domain R3-GRF, with PUM1 PUF domain R3-GPS and in the test with PUM1 PUF domain R3-NPR were 0.84 log2 enrichment (interaction score), 1.97 log2 enrichment (interaction score) and 2.25 log2 enrichment (interaction score), respectively.

For “GGCUAGAACUAGUGGAUCCCCCGGCGCCCGGCGGCUCGAGCCCGGGUAAGUGUGAAUAGUCUGCAUGCCGCCGGGCGCCAUGCCUGCAGGUCGACUCUAGAAAACAUG”, the binding signal with PUM1 PUF domain R5-RRN is 1.8 log2 enrichment (interaction score).

“GGCUAGAACUAGUGGAUCCCCCGGCGCCCGGCGGCUCGAGCCCGGGUAAGUGUAUAUAGUCUGCAUGCCGCCGGGCGCCAUGCCUGCAGGUCGACUCUAGAAAACAUG”: in the test with PUM1 PUF domain R4-SMT, the binding signal was 5.3 log2 enrichment (interaction score).

For “GGCUAGAACUAGUGGAUCCCCCGGCGCCCGGCGGCUCGAGCCCGGGUAAGUGUAAAUUGUCUGCAUGCCGCCGGGCGCCAUGCCUGCAGGUCGACUCUAGAAAACAUG”, in the test with PUM1 PUF domain R1-RKM, the binding signal is 3.28 log2 enrichment (interaction score).

For the sequence “GGCUAGAACUAGUGGAUCCCCCGGCGCCCGGCGGCUCGAGCCCGGGUAAGUGUAAGUAGUCUGCAUGCCGCCGGGCGCCAUGCCUGCAGGUCGACUCUAGAAAACAUG”, the binding signal is 5.59 log2 enrichment (interaction score) with PUM1 PUF domain R3-TCE and 1.23 log2 enrichment (interaction score) with PUM1 PUF domain R3-GFG.

For “GGCUAGAACUAGUGGAUCCCCCGGCGCCCGGCGGCUCGAGCCCGGGUAAGCGUAAAUAGUCUGCAUGCCGCCGGGCGCCAUGCCUGCAGGUCGACUCUAGAAAACAUG”, the binding signal in the test with PUM1 PUF domain R8-PFK was 4.13 log2 enrichment (interaction score).

For the sequence “GGCUAGAACUAGUGGAUCCCCCGGCGCCCGGCGGCUCGAGCCCGGGUAAGUGUUAAUAGUCUGCAUGCCGCCGGGCGCCAUGCCUGCAGGUCGACUCUAGAAAACAUG”, the binding signal with PUM1 PUF domain R5-RRN is 3.66 log2 enrichment (interaction score).

As to “GGCUAGAACUAGUGGAUCCCCCGGCGCCCGGCGGCUCGAGCCCGGGUAAGUGUCAAUAGUCUGCAUGCCGCCGGGCGCCAUGCCUGCAGGUCGACUCUAGAAAACAUG”, the binding signal in the test with PUM1 PUF domain R5-RRN was 4.4 log2 enrichment (interaction score); in the test with PUM1 PUF domain R5-ARR it was 4.7 log2 enrichment (interaction score).

As for “GGCUAGAACUAGUGGAUCCCCCGGCGCCCGGCGGCUCGAGCCCGGGUAAGUGUAAAUAGUCUGCAUGCCGCCGGGCGCCAUGCCUGCAGGUCGACUCUAGAAAACAUG”, the binding signal in the test with PUM1 PUF domain R5-RRN was 2.02 log2 enrichment (interaction score); in the test with PUM1 PUF domain R3-GRF, 4.89 log2 enrichment (interaction score); with PUM1 PUF domain R5-ARR, 4.33 log2 enrichment (interaction score); with PUM1 PUF domain R3-GFG it was 3.47 log2 enrichment (interaction score); with PUM1 PUF domain R3-GPS, 2.12 log2 enrichment (interaction score); with PUM1 PUF domain R4-SMT, 1.34 log2 enrichment (interaction score). For the same sequence, the binding signal in the test with PUM1 PUF domain R8-PFK was 5.15 log2 enrichment (interaction score).
